Screens: PubChem, National Center for Advancing Translational Sciences (NCATS)
Rows were chosen to be rich in hits. Some 2.7% of all compounds tested hit in one or more screens of this group.
LDHA inh = qHTS assay for inhibitors of human lactate dehydrogenase; purified LDHA, NADH/diaphorase-resazurin fluorescence; active compounds read low; 480,000 compounds, 0.15% hits; activity change, % (values are at about 110 or 230 µM); L-lactate dehydrogenase A chain (Homo sapiens), P00338; in the data active = activity change below about -30%; inconclusive = mostly about -25% to -30%
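Enzyme activity of human lactate dehydrogenase 5 (2 nM; 0.06 mM NADH, 0.2 mM pyruvate, 5 min, RT) is measured via a resazurin/diaphorase fluorescence readout of residual NADH.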
ERG Ets-DNA blk = qHTS for Small Molecule Inhibitors of the ERG Ets/DNA interaction; Transcriptional regulator ERG (Homo sapiens), P11308; fluorescence polarization, His-ERG Ets domain / labelled DNA; Potency, µM (doses to about 76.9 µM), actives largely listed as inhibitors; 370,000 compounds, 0.028% hits; AID 624246, 2012; active = well fitted inhibition curve with a large enough effect in the polarisation, with a control signal flat; inconclusive = small, poorly fitted or top-dose-only effect, or effect the other way, or a change in a side signal; inactive = no such curve, though single readings can be large or run the other way; the % refers to the polarisation;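 also: polarization taken with two DNA probes labelled with fluorescein and Texas red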
Target sequence (P11308 whole entry, looked up, the tested form may be a part): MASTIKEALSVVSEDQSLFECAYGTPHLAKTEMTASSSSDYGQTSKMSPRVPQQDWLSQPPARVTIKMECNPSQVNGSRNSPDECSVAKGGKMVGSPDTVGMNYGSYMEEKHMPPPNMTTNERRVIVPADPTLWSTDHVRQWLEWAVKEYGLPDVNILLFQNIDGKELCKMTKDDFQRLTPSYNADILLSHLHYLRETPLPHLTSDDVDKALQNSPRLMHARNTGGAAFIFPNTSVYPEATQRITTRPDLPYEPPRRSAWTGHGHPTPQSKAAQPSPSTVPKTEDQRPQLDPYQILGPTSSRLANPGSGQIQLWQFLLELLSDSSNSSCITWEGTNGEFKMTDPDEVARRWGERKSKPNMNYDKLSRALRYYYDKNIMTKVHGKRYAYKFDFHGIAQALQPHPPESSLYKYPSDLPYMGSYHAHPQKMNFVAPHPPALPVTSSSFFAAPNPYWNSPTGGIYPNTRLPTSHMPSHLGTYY
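His-tagged ERG Ets domain (1 uM in the protein solution; 300mM KCl, 50mM Tris-HCl, 1mM EDTA, 1mM DTT, pH 7.5) received compound, then a probe mix of 5 nM fluorescein-DNA and 100nM Texas-615-DNA. Fluorescence polarization was read for both dyes.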
Nrf2 ARE act = qHTS of Nrf2 Activators. AREc32 ARE-luciferase reporter (MCF7-derived line), luminescence, 24 h. Potency, µM (series often up to 46.1 µM), most hits filed as activators. 410,000 compounds, 0.31% hits. AID 624171, 2012; also: nearly all actives have a fitted effect of over 65% in size
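Luminescent ARE reporter assay in AREc32_Fluc cells: overnight plating at 37 deg C, 24 hr compound incubation, Steady-Glo added, 30 min RT before reading.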
A549 viability = Nrf2 qHTS screen for inhibitors: counterscreen for cytotoxicity. A549 ARE-Fluc cells, CellTiter-Fluor viability, 18-24 h. 390,000 compounds, 0.16% hits. Potency, µM (doses to about 46 µM), hits mostly inhibitors
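A549 ARE_Fluc cells in 5% FBS OPTI-MEM were exposed to compounds in concentration-response for 18-24 h at 37 deg C. Viability was read by CellTiter-Fluor fluorescence (Ex 405/Em 525) after 30 min, before the luciferase read.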
ALOX12 inh = Primary qHTS assay for inhibitors of human arachidonate 12S-lipoxygenase (ALOX12): Round 2; Polyunsaturated fatty acid lipoxygenase ALOX12 (Homo sapiens), P18054; purified 12hLO, xylenol orange hydroperoxide absorbance; Potency, µM (highest dose often 108 µM), usual class: inhibitors; 580,000 compounds, 1.1% hits
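Hydroperoxide product was detected by ferrous iron/xylenol orange as the 573 to 405 nm absorbance ratio. Arachidonic acid at 40 uM (final) was turned over for 30 min at room temperature by 150 nM human 12hLO, pH 7.0 Hepes buffer, after 15 min compound preincubation.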
Nrf2 block = Nrf2 qHTS screen for inhibitors | A549 ARE-Fluc reporter, luciferase luminescence, 18-24 h | Potency, µM (highest dose often 46 µM), most hits filed as inhibitors | 360,000 compounds, 2.1% hits | AID 504444, 2011; also: nearly all actives have a fitted effect of over 60% in size
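Concentration-response testing used A549 ARE_Fluc cells at 5000 cells/well. Following an 18-24 h compound incubation, viability was read by fluorescence (Ex 405/Em 525) and luciferase output by luminescence.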
A number is an active result; i = inactive; ? = inconclusive; nt = not tested or not shown; [ ] = dose if it differs, or a comment. Unless noted, calls follow the shape of the dose curve; as a rule, active = well fitted curve in the direction sought with a large enough effect; inconclusive = small, poorly fitted or top-dose-only effect, or another doubt; inactive = no such curve, though single readings can be large; an effect the other way counts as inactive or inconclusive.

SMILES	LDHA inh	ERG Ets-DNA blk	Nrf2 ARE act	A549 viability	ALOX12 inh	Nrf2 block
COCCn1nnnc1C(c1ccc(OC)cc1OC)N1CCN(c2ccccc2F)CC1 (stereo not given)	i	i	i	i	39.8µM	nt
O=C(c1ccccc1)C(CN1CCCCC1)c1ccccc1 (stereo not given)	i	i	?	i	44.7µM	?
O=C(/C=C/c1ccc(F)cc1)c1ccc(O)cc1	i	nt	nt	nt	?	nt
COc1ccc(/C=C/c2nc(C#N)c(NCCN3CCOCC3)o2)cc1OC	i	nt	nt	nt	?	nt
Cc1ccc(C)c(NC(=O)c2csc3c2CCCCC3)c1	i	nt	nt	nt	?	nt
Cc1ccc(SC2=C(N(C)C)C(=O)c3ccccc3C2=O)cc1	i	nt	?	i	10µM	i
CC(=O)c1cn(CC(=O)Nc2c(C)cccc2C)c2ccccc12	i	i	i	i	i	9.2µM
Cc1cc(C)c(S(=O)(=O)NCCc2ccncc2)c(C)c1	i	i	i	i	i	i
CCOC(=O)[C@]12CCC=C1N(Cc1ccc3c(c1)OCO3)C(=O)[C@H](CC(=O)NCCc1ccccc1OC)C2	i	nt	i	nt	40µM	nt
CCCCOc1ccc(CSc2nc(C)[nH]c2[N+](=O)[O-])cc1[N+](=O)[O-]	i	i	i	?	i	15µM
Cc1c2cnn(CC(=O)N3CCN(c4ccc(F)cc4)CC3)c(=O)c2c(C)n1Cc1ccc(F)cc1	i	i	i	i	i	?
N#C/C(=N\Nc1ccc(Cl)cc1)C(=O)c1ccccc1	i	i	i	16µM	?	15µM
CCCCCCCCS(=O)CCCCC(=O)O (stereo not given)	i	nt	nt	nt	i	nt
COc1ccc(Cl)cc1NC(=O)CCCn1c(=O)c2cccn2c2cccnc21	i	i	i	i	i	16.4µM
CCOC(=O)c1cc(-c2ccccn2)nc2c1c(C)nn2-c1ccc(C)cc1	i	nt	nt	nt	i	nt
CS(=O)(=O)Nc1cccc(-c2ccc3ncnc(Nc4ccc(F)cc4)c3c2)c1	nt	nt	nt	nt	17.8µM	nt
CCN(CC(=O)Nc1c(F)cccc1F)C(=O)/C=C/c1ccc2ccccc2n1	i	nt	i	i	32µM	i
O=C(C1=C[C@@H](c2ccc(Br)cc2)C[C@@H](OCc2ccc(CO)cc2)O1)N1CCN(Cc2ccccc2)CC1	i	i	i	?	nt	21µM
COc1ccc(-c2noc(CCC(=O)Nc3ccc(C(F)(F)F)cc3)n2)cc1	i	i	i	i	i	18.4µM
CC(C)Oc1ccc(OCCCN2CCCCCC2)cc1	i	i	i	i	0.447µM	i
Cc1ccc(-c2nc(N)sc2CC(=O)OCC(=O)Nc2ccc(C)c(C)c2)cc1	i	nt	nt	nt	?	nt
CC(C)n1ccc2nc3ccn(-c4ncn[nH]4)c(=O)c3cc2c1=O	i	nt	nt	nt	?	nt
CN(c1ccc(-c2csc(NC(C)(C)C)n2)cc1)S(C)(=O)=O	i	nt	nt	nt	i	nt
CCc1cc(C(c2ccc(OC)c(OC)c2)N2CCOCC2)c(NC(=O)c2ccccc2)s1 (stereo not given)	i	i	i	i	i	i
O=C(c1cccc(Cl)c1)N1CCN(Cc2ccncc2)CC1	-31.0	i	i	i	?	i
SMILES	LDHA inh	ERG Ets-DNA blk	Nrf2 ARE act	A549 viability	ALOX12 inh	Nrf2 block
CCOC(=O)c1cc(-c2ccccc2C)nn1Cc1cc(CC)no1	i	i	i	i	7.94µM	?
CN(c1ccccc1)S(=O)(=O)c1cccc(NC(=O)Cn2cnc3c2c(=O)n(C)c(=O)n3C)c1	i	i	i	i	i	10.3µM
COc1cccc(CN2CCCCC23Cc2ccccc2NC3=O)c1 (stereo not given)	nt	nt	nt	nt	i	nt
Cc1cccc(NS(=O)(=O)c2ccc3c(c2)CCN3C(=O)C2CCC2)c1	i	i	i	i	i	14.6µM
O=C(Nc1ccc([N+](=O)[O-])cc1Cl)c1ccccc1O	i	nt	nt	?	nt	23µM
COc1ccc2[nH]c(=O)c(CN(C(=O)c3cccnc3)C3CCCCC3)cc2c1	i	nt	nt	nt	?	nt
CN(C)C(=O)c1c(NC(=O)c2ccco2)sc2c1CCCCC2	i	i	i	i	?	i
O=C(CN1CCOCC1)Nc1ccccc1Sc1ccc(Cl)cc1	i	i	i	i	i	29µM
CCN(c1ccccc1)S(=O)(=O)c1ccc(Cl)c(C(=O)Nc2ccncc2)c1	i	nt	i	nt	i	nt
